rTrxR1 inhibitor – qHTS Assay for Inhibitors of Mammalian Selenoprotein Thioredoxin Reductase 1 (TrxR1): qHTS; Potency, µM (doses to about 114 µM), actives largely listed as inhibitors; 390,000 tested, 1% active; recombinant rTrxR1, NADPH fluorescence consumption, selenite substrate; Thioredoxin reductase 1, cytoplasmic (Rattus norvegicus), O89049; further: nearly all actives have a fitted effect of over 65% in size
Target sequence (O89049 whole entry, looked up): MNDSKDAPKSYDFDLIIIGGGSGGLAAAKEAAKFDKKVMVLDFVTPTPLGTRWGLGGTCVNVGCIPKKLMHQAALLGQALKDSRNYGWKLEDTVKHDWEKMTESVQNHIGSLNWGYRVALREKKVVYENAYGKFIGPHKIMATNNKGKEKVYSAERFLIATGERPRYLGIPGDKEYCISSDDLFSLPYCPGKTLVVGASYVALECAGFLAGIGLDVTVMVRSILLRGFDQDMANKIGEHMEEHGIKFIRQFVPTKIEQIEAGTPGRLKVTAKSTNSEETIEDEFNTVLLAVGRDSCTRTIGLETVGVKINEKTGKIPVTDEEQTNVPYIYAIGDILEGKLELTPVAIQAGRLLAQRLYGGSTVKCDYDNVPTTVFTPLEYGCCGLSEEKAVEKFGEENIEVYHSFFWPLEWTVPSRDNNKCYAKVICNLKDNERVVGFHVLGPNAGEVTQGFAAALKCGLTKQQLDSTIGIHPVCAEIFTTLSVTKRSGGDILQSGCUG
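Rat TrxR1 (90 nM in the dispensed reagent) was pre-reduced with 400 uM NADPH for 5 min at room temperature, then incubated with compound for 15 min. After 400 uM selenite was added, NADPH fluorescence (Ex 340/Em 450 nm) was followed for 8 min.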
IDH1 R132H inh – qHTS for Inhibitors of mutant isocitrate dehydrogenase 1 (IDH1): qHTS | Isocitrate dehydrogenase [NADP] cytoplasmic (Homo sapiens), O75874 | IDH1-R132H enzyme, NADPH consumption, diaphorase/resazurin fluorescence | Potency, µM (doses to about 76.6 µM), most hits filed as inhibitors | 390,000 tested, 0.093% active | AID 602179, 2012; further: nearly all actives have a fitted effect of over 65% in size
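IDH1-R132H (0.5 ug/mL dispensed) in pH 7.5 Tris buffer was preincubated 30 min with compound, then given a substrate mix of 0.016 mM NADPH and 2 mM alpha-KG for 80 min at room temperature; remaining NADPH was read by diaphorase/resazurin fluorescence.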
TrxR1 substrate – qHTS Assay for Substrates of Mammalian Selenoprotein Thioredoxin Reductase 1 (TrxR1): qHTS. 390,000 tested, 0.01% active. AID 588456, 2011. Potency, µM (series often up to 114 µM). purified TrxR1 substrate turnover, NADPH consumption readout; further: nearly all actives have a fitted effect of over 50% in size
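Rat TrxR1, dispensed at 90 nM, was prereduced with 400 uM NADPH (final) for 5 min at ~22 deg C, then incubated with compound 15 min before 400 uM selenite. A first-read NADPH fluorescence drop versus no-compound background flagged substrates.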
Giardia killer – Small Molecules that selectively kill Giardia lamblia: qHTS. activity change, % at 7.66 µM, hits read low. 340,000 tested, 0.15% active. Giardia lamblia trophozoite viability. AID 540267, 2011; in the data active means activity change below about -80%; inconclusive means between about -30% and that limit;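 further: parasites exposed to compound for two days anaerobically before the ATP read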
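Giardia trophozoites, 100 cells per well, were exposed to compounds for 48 hrs at 37 deg C under anaerobic conditions; viability was then read as ATP content by bioluminescence after 15-30 min at room temperature.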
IL2 activator – qHTS of IL-2 Activators; IL-2 activation reporter assay, cell-based qHTS; stimulated with anti-CD3/CD4/CD28 beads; in transgenic mouse T cells; activation, % (series mostly up to about 46 µM); 360,000 tested, 0.065% active; in the data active means activation above about 50%; inconclusive means mostly about 30% to 49%
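Screening format: compound pinned onto unstimulated transgenic mouse T cells, 60 min incubation, then anti-CD3/anti-CD4/anti-CD28 bead stimulation for 18 hours at 37 degrees C, followed by EGFP and DsRed detection.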
BRCA1 expr up – qHTS Assay to Identify Small Molecule Activators of BRCA1 Expression | MCF7-BRCA1-FFLuc reporter, luminescence, 48 h; response scale: scaled: vehicle 0%, 10 µM genistein 100% | Potency, µM (doses to about 46.1 µM), hits mostly activators | 380,000 tested, 1.1% active; further: nearly all actives have a fitted effect of over 80% in size
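Cells: MCF7-BRCA1-FFLuc, 2000/well. Exposure: 48 h, 37 °C, 5% CO2. Read: luminescence, 15 min post-substrate. Controls: genistein 10 microM (maximal activation), DMSO (neutral).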
Large screens that a line does not name were inactive. An excerpt weighted towards active compounds, which were near 2.2% of everything screened. Unless noted, the call rests on the fitted dose curve; in most records, active means well fitted curve in the direction sought with a large enough effect; inconclusive means small, poorly fitted or top-dose-only effect, or another doubt; inactive means no such curve, though single readings can be large; an effect the other way counts as inactive or inconclusive.

C#CCOCCOCCOCCNc1nc(N2CCN(C(=O)[C@H](CCCCN)n3cc([C@@H](N)CC(C)C)nn3)CC2)nc(N2CCN(C(=O)[C@H](Cc3cc4ccccc4[nH]3)n3cc([C@@H](N)Cc4ccc(O)cc4)nn3)CC2)n1	rTrxR1 inhibitor 45µM
Cc1ccc(C)c(NC(=S)Nc2ncccc2C)c1	BRCA1 expr up 7.9µM
O=C(Nc1ccccc1C(=O)N/N=C/c1ccco1)c1ccccc1Cl	none
COc1cccc(Nc2nc(CC(C)=O)ns2)c1	rTrxR1 inhibitor inconclusive, BRCA1 expr up 11µM
CS(=O)(=O)c1ccc(S(=O)CC(=O)OCc2ccccc2)c([N+](=O)[O-])c1 (stereo not given)	rTrxR1 inhibitor 2.82µM
Cc1ccc(N2CN=C(c3ccccc3)NC2=S)cc1	BRCA1 expr up 11µM
O=C(/C=C/c1ccccc1Cl)NCCc1ccccc1	BRCA1 expr up 11µM
CN(C)S(=O)(=O)c1ccc2c(c1)N(CC(=O)N1CCN(c3cccc(Cl)c3)CC1)CCS2	none (no result: Giardia killer, IL2 activator)
Cc1ccc(NC(=O)/C=C/c2ccc([N+](=O)[O-])s2)c(C)c1	none
CCCS(=O)(=O)c1ncc(Cl)c(C(=O)Nc2ccc(S(=O)(=O)Nc3ncccn3)cc2)n1	rTrxR1 inhibitor 45µM
O=[N+]([O-])c1ccccc1C1Nc2cccc3cccc(c23)N1	rTrxR1 inhibitor 79µM, Giardia killer inconclusive
O=C(/C=C/c1ccco1)NC1CCCC1	none
COc1ccc(-c2cn3ccccc3n2)cc1	Giardia killer inconclusive
Cc1cc(N2CCN(C)CC2)nc2ccc(NC(=S)N3CCN(c4cccc(Cl)c4)CC3)cc12	Giardia killer -81
COc1ccc(-c2cc(-c3ccccc3)nc3c2COc2ccc(F)cc2-3)cc1	none (no result: Giardia killer, IL2 activator)
O=c1oc(=O)c2ccccc2c2ccccc12	none
COc1ccc(C(CC(=O)Nc2cc(OC)c(OC)c(OC)c2)N2Cc3ccccc3C2=O)cc1 (stereo not given)	none (no result: Giardia killer, IL2 activator, BRCA1 expr up)
N#Cc1ccccc1NC(=O)CSc1nnc(-c2ccccc2)n1-c1ccccc1	none
CN=C1S/C(=C\c2ccc(O)c(Br)c2)C(=O)N1C	none
CCOC(=O)c1c(C)oc2nc(C)nc(N3CCN(c4cccc(C)c4C)CC3)c12	none (no result: Giardia killer, IL2 activator, BRCA1 expr up)
CC(C)c1cnc2c(c1SCC(=O)NCc1ccccc1)c(=O)n(C)c(=O)n2C	none (no result: Giardia killer, IL2 activator, BRCA1 expr up)
Cc1ccccc1Oc1ccc(Oc2ccccc2C)nn1	BRCA1 expr up 7.1µM
Cn1ccnc1SCC(=O)NC1CCCC1	none
C/C(=N/NC(=O)c1cccs1)c1cccc(N)c1	BRCA1 expr up 11µM
COc1ccc(-n2nnc(-c3nsc(NC(=O)c4cccc(C)c4)n3)c2C)cc1OC	none (no result: Giardia killer, IL2 activator)
O=[N+]([O-])c1cccc(-c2ccc(SCc3ccccn3)nn2)c1	BRCA1 expr up 6.3µM
CSc1nc(O)c(C(c2cccc([N+](=O)[O-])c2)c2c(O)nc(SC)[nH]c2=O)c(=O)[nH]1	rTrxR1 inhibitor 45µM
O=C(CN(C1CCCCC1)S(=O)(=O)c1ccccc1)NCc1ccco1	rTrxR1 inhibitor 28µM
Cc1ccc(CNC(=O)NC2CCCCC2)cc1	BRCA1 expr up 10µM
CCC(C(=O)Nc1ccc2c(c1)OCCO2)n1nnc2ccccc2c1=O (stereo not given)	BRCA1 expr up 10µM
CCC(C)NC(=O)C1CCN(C(=O)c2cc3sccc3n2Cc2ccc(Cl)cc2)CC1 (stereo not given)	none (no result: Giardia killer, IL2 activator, BRCA1 expr up)
Cc1c(C=O)c2cc(OCc3ccccc3)ccc2n1C	rTrxR1 inhibitor inconclusive, BRCA1 expr up 10µM
COc1cccc(CCNc2ncnc3c2nnn3C)c1	none (no result: Giardia killer, IL2 activator, BRCA1 expr up)
CN(CCCc1cnc[nH]1)C(=S)NCCCN(Cc1ccc(Cl)cc1)c1ccc(Br)cn1	none (no result: IDH1 R132H inh, IL2 activator)
CN(C)CC1CCC/C(=C/c2ccc(Cl)cc2)C1=O (stereo not given)	rTrxR1 inhibitor inconclusive
O=C(NC(=S)Nc1ccccn1)c1ccccc1	BRCA1 expr up inconclusive
Cc1cc(C)nc(N2N=C(C(C)(C)C)CC2=O)n1	rTrxR1 inhibitor 40µM
COc1ccc(C2=NCN(c3ccc(C)cc3)C(=S)N2)cc1	BRCA1 expr up 4µM
COc1cccc(-c2nc(CS(=O)(=O)CC(=O)NC3CCCc4ccccc43)c(C)o2)c1 (stereo not given)	rTrxR1 inhibitor 10µM
O=C(NCCSc1ccc(Cl)cc1)c1ccco1	none
Cc1ccc(CN(C(=O)COc2ccccc2[N+](=O)[O-])c2ccccn2)o1	none (no result: Giardia killer, IL2 activator)
O=C(NNCc1ccccc1)c1ccccn1	BRCA1 expr up 1.1µM
C/C(=N\NC(=O)c1cccs1)c1ccc2c(c1)OCO2	BRCA1 expr up 8.9µM
COc1ccc(C)cc1NC(=O)Cn1c(=O)cc(C)c2c(C)nn(C)c21	none (no result: IDH1 R132H inh, Giardia killer, IL2 activator, BRCA1 expr up)
CCOC(=O)c1ccc(N/C=C\C(=O)c2cccc(OC)c2)cc1	rTrxR1 inhibitor inconclusive, BRCA1 expr up 3.5µM
O=C(NC1CCCCC1)Sc1ccc(Cl)cc1	rTrxR1 inhibitor 18µM
COc1ccc(NC(=O)Nc2ccc(C)cc2OC(F)F)cc1OC	none
COc1ccc(Nc2nc(CC(C)=O)ns2)cc1	rTrxR1 inhibitor inconclusive, BRCA1 expr up 10µM
COc1ccc(NC(=O)N2CCc3ccccc3C2)cc1	BRCA1 expr up 7.9µM
O=C(NC(=S)Nc1ccccc1N1CCCC1)c1ccc(-c2cccc([N+](=O)[O-])c2)o1	none
Cc1ccc(NC(=O)CSc2nccn2Cc2ccccc2)cc1C	BRCA1 expr up 8.9µM

From PubChem
